Each structure is given as a SMILES string. About 530 (0.16%) of roughly 340,000 compounds were called active. Roughly 2% stayed inconclusive and do not appear here. The sample holds actives, similar compounds and a random draw of the others, so the mix is not that of the screen. No stated cut-off is given here; in the data, active means activity change below about -80%; inconclusive means between about -30% and that limit; inactive means weaker than that.
On the % scale 0 is the no-effect control and ±100 the full control effect.

A short description of the assay: Small Molecules that selectively kill Giardia lamblia: qHTS.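 Further: parasites exposed to compound for two days anaerobically before the ATP read.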 The note with it: Giardia lamblia trophozoite viability; at 7.66 µM; active compounds read low. The gist of the method:
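Giardia lamblia trophozoites (100 cells/well) were incubated with compounds for 48 h at 37 deg C under anaerobic conditions. Viability was read as ATP content by one-step luminescence after 15-30 min at room temperature.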
For orientation: qHTS replaces the single test concentration by a dilution series.
`O=C1C[C@@H](c2ccc3ccccc3c2)N1S(=O)(=O)c1ccccc1[N+](=O)[O-]`: the activity change was 0.869% (inactive).

Turning to `CCCNC(=O)c1onc(CSc2ccc(F)cc2)c1C(=O)NC(C)C`, the activity change was 23.4% (inactive).

As to `COc1cc(OC)c2c(c1C(CCN1CCCCC1)c1ccc(N(C)C)cc1)OC(=O)CC2c1ccc(N(C)C)cc1` (centres undefined), the activity change was 7.67% (inactive).

Turning to `O=C(Nc1cccc(O)c1)c1ccc(C(=O)c2ccccc2)o1`, the activity change is -8.06% (inactive).

In the case of `CC(=O)Nc1ccc(S(=O)(=O)N2N=NC3C2C2CC4C3(CN(C(=O)OC(C)(C)C)S4(=O)=O)O2)cc1` (centres undefined), the activity change was -7.9% (inactive).

As to `O=C(ON=C1CCN(S(=O)(=O)c2ccccc2)CC1)c1ccc(Cl)cc1`, the activity change was -18% (inactive).

On to `CNC(=O)[C@]1(C(F)(F)F)C[C@H](CCc2ccccc2)CCCO1`, for which the activity change is -0.81% (inactive).

For `CCN(CC)/[N+]([O-])=N/Oc1cc(O/[N+]([O-])=N/N2CCCC2CO)c([N+](=O)[O-])cc1[N+](=O)[O-]` (centres undefined), the activity change was 9.52% (inactive).

Turning to `CC(=O)c1c(C)n([O-])c2ccccc2[n+]1=O`, the activity change is -80.7% (active).

In the case of `CC(C)Cn1c(N)c(C(=O)COC(=O)C2CCCN2C(=O)c2cccs2)c(=O)n(C)c1=O` (centres undefined), the activity change was 20.2% (inactive).

Consider `CCOCCCNC(=O)C(NC(=O)CNC(=O)c1ccccc1)c1ccc(OC)cc1` (centres undefined), for which the activity change was -20.4% (inactive).

In the case of `Cc1noc(C)c1NC(=O)Nc1cccc2c1O[C@H](CN(C)C(=O)Nc1ccccc1)[C@@H](C)CN([C@H](C)CO)C2=O`, the activity change was 8.07% (inactive).

Take `CCN(CC)C(=O)COc1coc(CN2CCN(Cc3ccccc3)CC2)cc1=O`: the activity change was -13.6% (inactive).

With `O=C(Cc1ccccc1)Nc1c(C(=O)N2CCCCCC2)cnn1-c1ccccc1`, the activity change is 7.39% (inactive).

As to `COc1ccc(C2Nc3ccc(NC(=O)COC(C)=O)cc3C(=O)N2Cc2ccccc2)cc1COc1ccc(NC(C)=O)cc1` (centres undefined), the activity change was 26.7% (inactive).

For the compound `O=S(=O)(Nc1cccc2cccnc12)c1cccc2cccnc12`, the activity change is -17.9% (inactive).

For `COc1ccc2nc(N3CCN(C(=O)c4ccc([N+](=O)[O-])o4)CC3)sc2c1`, the activity change is -98.8% (active).

With `CCN(CC)S(=O)(=O)c1cc(C(=O)Nc2cc(S(=O)(=O)N3CCOCC3)ccc2N2CCCC2)ccc1F`, the activity change is -19.1% (inactive).

`O=C1C2C(c3ccccc3)CC=CC2C(c2ccoc2)N1Cc1ccccc1` (centres undefined): the activity change was -9.66% (inactive).

Regarding `CC(=O)c1cccc(NC(=O)C2COc3ccccc3O2)c1` (centres undefined), the activity change was 3.94% (inactive).

As to `Cc1ccc(-c2nc3ccccn3c2Nc2ccc(F)cc2)o1`, the activity change was 13.3% (inactive).

Take `CN(CCO)c1ccc(/C=N/Nc2nncc3ccccc23)cc1`: the activity change is -87.9% (active).

Consider `COc1ccc(C(CCN2CCOCC2)c2c(OC)cc(OC)c3c2OC(=O)CC3c2ccc(OC)cc2)cc1` (centres undefined), for which the activity change is 12.9% (inactive).

As to `COC(=O)N/N=C/c1c[n+]([O-])c2ccccc2[n+]1[O-]`, the activity change was -80.1% (active).

For `Cc1noc(NS(=O)(=O)c2ccc(NC(=O)c3oc4ccc(F)cc4c3C)cc2)c1C`, the activity change is 6.55% (inactive).

Consider `Cc1ccc(-c2nn(-c3ccccc3)cc2C(=O)NC2CCC(O)CC2)cc1` (centres undefined), for which the activity change is 4.06% (inactive).

Regarding `C/[N+]([O-])=C\c1ccc([N+](=O)[O-])o1`, the activity change was -92.7% (active).

On to `Cc1ccc(-c2ccc(=O)n(Cc3ccc(F)cc3Cl)n2)cc1`, for which the activity change is -0.457% (inactive).

For `COC(=O)[C@]1(C)N[C@H](c2ccc(-c3ccc(Cl)c(Cl)c3)cc2)[C@@H]2C(=O)N(C)C(=O)[C@@H]21`, the activity change is -3.14% (inactive).

On to `N/C(=N/O)c1cccn1Cc1ccccc1[N+](=O)[O-]`, for which the activity change was -2.12% (inactive).

For the compound `CCOc1ccc(S(=O)(=O)N2CCN=C2Cc2ccccc2)cc1C`, the activity change is -28.6% (inactive).

Take `CC(=NNC(=O)c1ccncc1)c1ccc(Cl)c(Cl)c1`: the activity change is -4.59% (inactive).

As for `O=C(/C=C/c1ccc([N+](=O)[O-])o1)NNC(=O)c1ccc(F)cc1`, the activity change was 2.18% (inactive).

For `O=C(Nc1cccc([N+](=O)[O-])c1)c1ccc2c(c1)OCO2`, the activity change is 7.08% (inactive).

For the compound `O=C(NCCc1ccco1)c1ccc(OCc2cn3ccccc3n2)cc1`, the activity change is -6.02% (inactive).

For `CCNC(=O)Nc1ccc(S(=O)(=O)Nc2cnc(C)nc2C)cc1`, the activity change is -28.2% (inactive).

For `Cc1ccc(-c2nc(=N)sn2Cc2ccccc2)cc1`, the activity change was 24.2% (inactive).

Take `O=C(c1cccc(F)c1)N1CCN(c2ccc([N+](=O)[O-])c3cccnc23)CC1`: the activity change is -82.8% (active).

Consider `COc1ccc(CN2CCc3nc(Nc4ccccc4)ncc3C2)c(OC)c1OC`, for which the activity change is -13.9% (inactive).

Take `C=C1CCN(Cc2ccc(OC)cc2)S(=O)(=O)c2ccccc21`: the activity change is 23.9% (inactive).

In the case of `CC(Nc1nc(N2CCN(CCO)CC2)nc2ccccc12)c1ccccc1` (centres undefined), the activity change is -93.8% (active).

Consider `O=C(c1ccc2c(=O)n(Cc3ccco3)c(=S)[nH]c2c1)N1CCCC1`, for which the activity change is 4.07% (inactive).

Take `COc1ccc(C2NC(=O)N(C)C(C)=C2[N+](=O)[O-])cc1` (centres undefined): the activity change was 22.3% (inactive).

Turning to `O=C(NCC1CC1)C1(C(F)(F)F)C/C(=C\CCO)CCCO1` (centres undefined), the activity change was -14.8% (inactive).

The values above are taken from PubChem BioAssay AID540267 (National Center for Advancing Translational Sciences (NCATS), 2011).
